Bioassay records (PubChem)
An excerpt weighted towards active compounds, which were near 3.7% of everything screened.
TMEM16A act: activators or potentiators of mouse TMEM16A chloride channel; Q8BHY3; HEK293 TMEM16A/YFP-H148Q/I152L, iodide quench fluorescence; hits give low values; B-score at 10 µM; 340,000 compounds, 0.3% hits; AID 623877;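 active = fluorescence-ratio B-score plate-corrected deviation score at least 3 library SD below zero, with starting fluorescence score within 5 deviations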;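 also: channel opened by trigger with iodide after compound preincubation; score built on the fluorescence ratio of max minus min over baseline; more negative score means more quench and so TMEM16A activation or potentiation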
Kir21 inh: Kir2.1 (mouse) channel inhibition. P35561. HEK293-Kir2.1, FluxOR thallium flux fluorescence; hits give low values. B-score at 10 µM. 310,000 compounds, 0.85% hits. AID 1672;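 active = fluorescence ratio B-score at or below minus 3 SD of library scores, with starting-brightness B-score within 2 SD, cut at about -4.2 in these data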;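 also: channel flux triggered by added potassium and thallium sulfate stimulus; B-score of peak minus minimum fluorescence over baseline after thallium stimulus; more negative B-score means stronger Kir2.1 block with less thallium influx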
Target sequence (P35561 whole entry, looked up): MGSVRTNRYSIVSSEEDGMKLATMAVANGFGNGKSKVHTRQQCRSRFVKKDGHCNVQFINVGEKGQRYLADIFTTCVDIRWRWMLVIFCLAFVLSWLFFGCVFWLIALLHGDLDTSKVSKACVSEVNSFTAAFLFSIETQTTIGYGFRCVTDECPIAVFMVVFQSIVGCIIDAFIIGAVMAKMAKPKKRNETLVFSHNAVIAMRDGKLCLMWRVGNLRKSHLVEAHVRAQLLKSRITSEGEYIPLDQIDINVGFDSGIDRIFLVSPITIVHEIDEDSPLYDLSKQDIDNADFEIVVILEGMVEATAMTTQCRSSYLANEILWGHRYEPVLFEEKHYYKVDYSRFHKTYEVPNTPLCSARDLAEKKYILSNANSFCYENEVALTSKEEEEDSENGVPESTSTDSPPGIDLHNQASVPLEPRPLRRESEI
CHT inh: inhibitors of human choline transporter CHT; CHT-expressing cells, membrane potential dye, choline response; hits give low values; Q9GZV3; B-score at 10 µM; 310,000 compounds, 0.86% hits;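 active = B-score over 3 SD under the library average, and starting fluorescence ratio not unusually high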;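 also: choline stimulus applied at its EC90 after an EC20 pre-addition; B-score computed on integrated fluorescence ratio after choline addition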
CHT allo act: human CHT allosteric activation | Q9GZV3 | CHT-expressing cells, membrane potential dye, choline EC20; hits give high values; LV-AA mutant CHT in HEK293 cells | B-score at 10 µM | 310,000 compounds, 0.49% hits;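 active = initial fluorescence not abnormally high and integrated response B-score, plate-corrected, over 3 SD above library mean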
ANO1 block: blocks the mouse calcium-activated chloride channel TMEM16A | Q8BHY3 | HEK293 TMEM16A/YFP iodide influx fluorescence, ionomycin | normalized B-score (activity score, 25-100; higher = stronger inhibition) at 10 µM | 310,000 compounds, 1.2% hits;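 active = ratio plate-corrected score three or more library SD toward inhibition, starting fluorescence score within five deviations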;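 also: score derived from kinetic fluorescence span divided by baseline fluorescence per well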
GPR7 antag: antagonists of human GPR7 (neuropeptides B/W receptor 1); 290,000 compounds, 1.1% hits; P48145; inhibition, % at 4.4 µM; GPR7-expressing cells, fluorescence antagonist assay; AID 1861; in the data active = inhibition above about 16%, passing the limit was not always enough;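 also: cells stimulated with the agonist NPW; 0% = agonist with vehicle and 100% = vehicle without agonist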
GPR7 antag conf: confirmation of human GPR7 antagonists. inhibition, % at 4.4 µM. 2,400 compounds, 52% hits. AID 1952. GPR7-expressing cells, calcium fluorescence antagonist mode. shares compounds with GPR7 antag; in the data active = inhibition above about 24%;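 also: stimulated with the GPR7 agonist NPW; 0% = agonist plus vehicle and 100% = vehicle alone without agonist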
MCHR1 antagonist: MCHR1 (human) antagonism in GPR7 counter-screen | MCHR1-expressing cells, fluorescence antagonist assay | 2,400 compounds, 62% hits | inhibition, % at 4.4 µM | shares compounds with GPR7 antag; in the data active = inhibition above about 22%;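 also: 0% = vehicle with agonist and 100% = vehicle without agonist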
An asterisk follows results filed as active.

`Cc1ccc(CNC(=O)C2CCC(=O)N2C(C)C)cc1` (stereo not given) gave TMEM16A act inactive, Kir21 inh 0.7, CHT inh inactive, CHT allo act inactive, ANO1 block inactive and GPR7 antag -5.
`CCOC(=O)C(=CNc1ccc(N2CCCCC2)c(S(=O)(=O)Nc2ccccc2OC)c1)C(=O)OCC` gave TMEM16A act inactive.
Screening O=C(c1ccc(Cl)cc1)C(CN1CCCCC1)c1ccccc1 (stereo not given) returned TMEM16A act inactive, Kir21 inh 0.05, CHT inh inactive, CHT allo act inactive, ANO1 block inactive, GPR7 antag 55*, GPR7 antag conf 65* and MCHR1 antagonist 82*.
Screening CCOc1ccc(CCNC(=O)COC(=O)c2ccc3c(c2)OCCO3)cc1OCC returned TMEM16A act inactive, Kir21 inh -0.46, CHT inh inactive, CHT allo act inactive and ANO1 block inactive.
`COc1ccc(CNCC(O)(c2ccccc2)c2ccccc2)cc1OC` gave TMEM16A act inactive, Kir21 inh -0.84, CHT inh inactive, CHT allo act inactive, ANO1 block inactive and GPR7 antag -6.
For COc1ccc(CN2C(=O)c3ccccc3C2C(=O)NC2CCCCCC2)c(OC)c1 (stereo not given) the results were TMEM16A act inactive, Kir21 inh 1.1, GPR7 antag 33*, GPR7 antag conf 21 and MCHR1 antagonist 34*.
For CCc1ccc2[nH]c(=O)c(C(c3nnnn3Cc3ccc(OC)cc3)N3CCOCC3)cc2c1 (stereo not given) the results were TMEM16A act inactive, Kir21 inh 1.7, CHT inh inactive, CHT allo act inactive, ANO1 block inactive, GPR7 antag 29*, GPR7 antag conf 5 and MCHR1 antagonist 14.
COc1cc(C2c3sc(=O)[nH]c3SC3C4CCC(C4)C23)ccc1O (stereo not given) was read as TMEM16A act inactive, Kir21 inh -2.4, CHT inh inactive, CHT allo act inactive, ANO1 block inactive, GPR7 antag 27*, GPR7 antag conf -18 and MCHR1 antagonist 15.
Screening Cc1ccc2c(c1)c1c(n2CC(O)CN2CCCCC2C)CCCC1 (stereo not given) returned TMEM16A act inactive, Kir21 inh -2.4, CHT inh inactive, CHT allo act inactive, ANO1 block inactive and GPR7 antag 19.
Cc1ccc2sc(N(CCCN(C)C)C(=O)c3nc4ccccc4s3)nc2c1C was read as TMEM16A act inactive, Kir21 inh -0.54, CHT inh inactive, CHT allo act inactive, ANO1 block inactive and GPR7 antag 2.
Screening CN(C)S(=O)(=O)c1ccc(C(=O)NN2C(=O)NC3(CCCCC3)C2=O)cc1 returned TMEM16A act inactive.
Screening CCCCC(OC(=O)CN1C(=O)COc2ccccc21)C(=O)NC1CCCCC1 (stereo not given) returned TMEM16A act inactive, Kir21 inh -0.02, CHT inh inactive, CHT allo act inactive, ANO1 block inactive, GPR7 antag 31*, GPR7 antag conf 38* and MCHR1 antagonist 24*.
N=c1n(Cc2ccccc2)c2ccccc2n1CC(O)COc1ccc(Cl)cc1Cl (stereo not given) was read as TMEM16A act inactive, Kir21 inh -4.2, GPR7 antag 28*, GPR7 antag conf 77* and MCHR1 antagonist 98*.
`COc1ccc(N(C)S(=O)(=O)c2cccc(C(=O)N(C)Cc3ccc(C)o3)c2)cc1` gave TMEM16A act inactive, Kir21 inh -1.3, CHT inh inactive, CHT allo act inactive, ANO1 block inactive, GPR7 antag 25*, GPR7 antag conf 31* and MCHR1 antagonist 26*.
Screening CC(C)(C)C(O)(CC#CCN1CCCC1)c1ccccc1 (stereo not given) returned TMEM16A act inactive, Kir21 inh -0.87, CHT inh inactive, CHT allo act inactive, ANO1 block inactive and GPR7 antag 2.
`CCC(C)NCCOCCOc1ccc(Cl)c2ccccc12` (stereo not given) gave TMEM16A act inactive, Kir21 inh -9.7*, CHT inh inactive, CHT allo act inactive, ANO1 block inactive, GPR7 antag 71*, GPR7 antag conf 50* and MCHR1 antagonist 53*.
`Cc1ccc(C(=O)N[C@H](C(=O)NC2CCCCC2)C(C)C)cc1` gave TMEM16A act inactive.
O=C(CSc1ccc(-c2cccnc2)nn1)Nc1ccccc1C(F)(F)F was read as TMEM16A act inactive, Kir21 inh 0.11, CHT inh inactive, CHT allo act inactive, ANO1 block inactive and GPR7 antag -11.
CCOC(=O)c1c(NC(=O)CSc2nnc(-c3cccc(C)c3)n2CC)sc(C(C)=O)c1C was read as TMEM16A act inactive, Kir21 inh 0.73, CHT inh inactive, CHT allo act inactive, ANO1 block inactive and GPR7 antag -9.
Screening CCCc1cc(=O)[nH]c2nnc(SCC(=O)Nc3cc(C)on3)n12 returned TMEM16A act inactive, Kir21 inh 0.54, CHT inh inactive, CHT allo act inactive and ANO1 block inactive.
O=C(NCCNCc1cccc(Cl)c1)c1ccco1 was read as TMEM16A act inactive.
Cc1ccc2sc(N(CCCN(C)C)C(=O)c3ccc(Br)s3)nc2c1C was read as TMEM16A act inactive, Kir21 inh -0.72, CHT inh inactive, CHT allo act inactive, ANO1 block inactive, GPR7 antag 41*, GPR7 antag conf 51* and MCHR1 antagonist 56*.
For Cc1cc(N2CCCC2=O)ccc1S(=O)(=O)NC1CCCCC1 the results were TMEM16A act inactive, Kir21 inh 1.2, CHT inh inactive, CHT allo act inactive, ANO1 block inactive and GPR7 antag -8.
COc1ccc(C)cc1N(C(=O)c1ccco1)C(C(=O)NC1CCCC1)c1cc(OC)c(OC)c(OC)c1 (stereo not given) was read as TMEM16A act inactive, Kir21 inh -0.08, CHT inh inactive, CHT allo act inactive, ANO1 block inactive, GPR7 antag 43*, GPR7 antag conf 38* and MCHR1 antagonist 24*.
For O=S(=O)(c1ccc(Br)s1)N1CCN(c2ccnc3cc(Cl)ccc23)CC1 the results were TMEM16A act inactive, Kir21 inh 0.27, CHT inh inactive, CHT allo act inactive, ANO1 block inactive, GPR7 antag 28*, GPR7 antag conf 37* and MCHR1 antagonist 29*.
